Values joined by “and” are separate entries in the source; they are usually repeats but may differ in a detail not shown here. Equal values may be shown once. Active and inactive are the calls of the source.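 How the source made its calls, unless noted: active means compounds whose cell count with miR-34 switched on is under 0.7 times the count with it off; inactive means the rest.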
Experiments:
[1] = liver-stage malaria parasite growth inhibition, primary screen, cell-based, HepG2, luciferase luminescence, HepG2 viability (AID 624349; in the data active means parasite load remaining mostly below about 12%, no sharp cut-off; inactive means mostly above about 10%;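 further: 100% = mean of DMSO negative control wells on the same plate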); settings: P. berghei liver stage in HepG2, luciferase luminescence, concentration not given here; parasite load remaining: stronger effect = lower value; viability: measured here: HepG2 viability without parasites
[2] = stimulators of nuclear beta-catenin in C2C12, primary screen, imaging, WNT3A-conditioned medium, mouse C2C12, NPC library (AID 1117326; in the data active means nuclear beta-catenin stimulation mostly above about 4.2%, no sharp cut-off; inactive means mostly below about 10%); settings: stronger effect = higher value
[3] = stimulators of insulin release from INS-1E, primary screen, cell-based, 5 mM glucose, NPC library (AID 1117329;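 active means compound raises insulin release from rat beta cells at 5 mM glucose, no numeric limit stated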); settings: rat INS-1E insulin secretion, at 10 µM, stronger effect = higher value
[4] = growth inhibition of GSK3B-pretreated HCT116 cells – cell-based, CellTiter-Glo, 0.2 to 20 µM (AID 1117336;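 active means compounds lowering colon cancer cell viability after pretreatment blocking the GSK3B kinase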); settings: HCT116 viability after GSK3B inhibitor, at 20 µM, stronger effect = higher value
[5] = inhibition of endothelial tube formation, primary screen, imaging, VEGF stimulated, CD31 staining, tube area, NPC library (AID 1117340;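 active means compound that reduces growth-factor-driven endothelial tube area in a mixed cell culture, no cutoff stated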); settings: VEGF-stimulated ADSC/ECFC co-culture, at 10 µM, stronger effect = higher value
[6] = glucagon-like peptide 1 release enhancers, primary assay, NCI-H716 cell line, NPC library (AID 1117341;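 active means compound raises GLP1 secretion from the human gut endocrine cells, with no numeric limit stated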); settings: NCI-H716 cells, at 10 µM, stronger effect = higher value
[7] = HCT116 colon cancer cell growth inhibition, primary screen, CellTiter-Glo luminescence, NPC library (AID 1117342;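 active means compounds that lower survival of HCT116 colon cancer cells in the luminescence readout, no numeric limit stated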); settings: at 20 µM (top of the series)
[8] = CellTiter-Glo luminescent readout of SW480 viability loss, NPC library primary (AID 1117343;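 active means compounds that lower viability of the colon cancer cells in the luminescence readout, with no numeric limit stated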); settings: CellTiter-Glo luminescence; at 20 µM (top of the series)
[9] = decreased DLD-1 cellular survival, CellTiter-Glo luminescent readout, NPC compound collection, primary HTS (AID 1117346;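 active means compounds that lower survival of DLD-1 colon cancer cells in the luminescence readout, no cutoff given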); settings: DLD-1 viability, CellTiter-Glo luminescence; at 20 µM (top of the series)
[10] = differential killing of epithelial or mesenchymal cells, primary screen, imaging, PC-3E GFP, TEM4-18 mCherry, co-culture (AID 1345086;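 active means compounds killing one labelled cell type while sparing the other, by normalised counts and ratio limits, not self-fluorescent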;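 on all read-outs here: cells exposed to compound for 72 h before imaging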;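 on red/green cell ratio (normalised): normalised mesenchymal count divided by normalised epithelial count so high means epithelial killing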); settings: imaging cell counts, at 1 µM; for red/green cell ratio (normalised): actives lie on both sides
[11] = test system: Aerobactin synthetase IucA (Klebsiella pneumoniae hvKP1); experiment: Biochemical IucA enzyme inhibition primary screen of the Spectrum library (AID 1346200; call rule not given here;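 further: 100% = wells without compound and 0% = wells lacking enzyme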); settings: malachite green pyrophosphate, A620, at 8 µM, stronger effect = lower value
[12] = sensitizers of A549 cells to miR-34 induction, primary screen, imaging, A549 dox-inducible miR-34, nuclei and caspase counts (AID 1347080); settings: A549 miR-34 inducible, Hoechst nuclei count, 48 h
[13] = molecular target: NAD(+) hydrolase SARM1 (Homo sapiens) (UniProt Q6SZW1); experiment: SARM1 TIR NADase inhibitors, cell lysate, NAD-Glo luminescence (AID 1508614;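 active means compound whose remaining NAD level is above about 45 nM, limit read from the data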); settings: SAM-TIR HEK293T lysate NADase, at 1 µM, stronger effect = higher value
[14] = molecular target: Mitogen-activated protein kinase 7 (Homo sapiens) (UniProt Q13164); experiment: ERK5 transactivation activators in reporter cells, primary screen, cell-based, HTS (AID 1508626;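 active means luciferase signal above three times the same-plate solvent-only control wells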;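 further: luciferase driven by Gal4-ERK5 fusion binding five Gal4 sites before minimal TATA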); settings: HeLa Gal4-ERK5 transactivation, 18 h, at 5 µM, stronger effect = higher value
[15] = viability rescue of complex I mutant cybrids, primary screen, cell-based, galactose medium, ATP luminescence (AID 1645843;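 active means z-score of at least 1.8 in each of two replicates, scored against plate mean and spread of sample wells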;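 further: positive z means more ATP and so rescue of galactose-driven cybrid death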); settings: complex I mutant cybrid cells, 72 h, stronger effect = higher value
[16] = test system: Aerobactin synthetase IucA (Klebsiella pneumoniae, hypervirulent); experiment: IucA enzyme inhibition, biochemical, LOPAC library, absorbance readout (AID 1346212; call rule not given here;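 further: 100% = no compound wells and 0% = no enzyme wells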); settings: IucA enzyme assay, absorbance (OD) readout; stronger effect = lower value;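 tested at 8 µM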
[17] = survival rescue of mitochondrial mutant cells in low glucose, primary screen, MELAS cybrids, Rieske KO mouse fibroblasts, CellTiter-Glo (AID 1508586;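 active means mean z-score across replicates of 1.96 or higher in either the MELAS or the Rieske mutant cell line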;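 further: z relative to plate mean and SD of compound and empty wells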)
[18] = hESC survival regulators, cell-based (AID 493140; call rule not given here;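 further: cells exposed to compounds for four days before counting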); settings: human embryonic stem cell survival screen; stronger effect = higher value
[19] = measured here: epithelial PC-3E GFP cell survival
[20] = measured here: mesenchymal TEM4-18 mCherry cell survival
[21] = measured here: relative caspase fold change +Dox/-Dox
[22] = measured here: total cells with miR-34 induction, stronger effect = lower value
[23] = measured here: total cells without miR-34 induction
[24] = MELAS cybrid survival, CellTiter-Glo 48 h, stronger effect = higher value
[25] = Rieske KO mouse fibroblast survival, CellTiter-Glo 72 h

Sequence of NAD(+) hydrolase SARM1 (Homo sapiens) (Q6SZW1 whole entry, looked up, the tested form may be a part): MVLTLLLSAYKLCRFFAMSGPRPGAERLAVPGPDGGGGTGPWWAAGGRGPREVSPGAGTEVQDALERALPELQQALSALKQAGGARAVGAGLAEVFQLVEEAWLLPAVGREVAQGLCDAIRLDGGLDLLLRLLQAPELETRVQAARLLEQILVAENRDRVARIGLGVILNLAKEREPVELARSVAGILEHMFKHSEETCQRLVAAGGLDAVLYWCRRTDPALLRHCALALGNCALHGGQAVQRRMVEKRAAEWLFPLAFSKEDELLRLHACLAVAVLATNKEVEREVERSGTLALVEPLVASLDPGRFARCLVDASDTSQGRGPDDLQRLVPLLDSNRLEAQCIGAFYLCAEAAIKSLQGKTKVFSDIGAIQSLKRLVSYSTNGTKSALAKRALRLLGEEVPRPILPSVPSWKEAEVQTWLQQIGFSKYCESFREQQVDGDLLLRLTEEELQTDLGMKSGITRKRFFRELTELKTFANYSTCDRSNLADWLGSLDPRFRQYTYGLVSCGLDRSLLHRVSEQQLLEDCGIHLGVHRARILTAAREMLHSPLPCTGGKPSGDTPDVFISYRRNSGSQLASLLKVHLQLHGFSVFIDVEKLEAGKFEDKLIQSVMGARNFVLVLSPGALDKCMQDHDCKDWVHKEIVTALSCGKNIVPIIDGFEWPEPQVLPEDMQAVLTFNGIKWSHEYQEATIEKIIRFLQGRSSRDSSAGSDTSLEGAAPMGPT
Sequence of Mitogen-activated protein kinase 7 (Homo sapiens) (Q13164 whole entry, looked up, the tested form may be a part): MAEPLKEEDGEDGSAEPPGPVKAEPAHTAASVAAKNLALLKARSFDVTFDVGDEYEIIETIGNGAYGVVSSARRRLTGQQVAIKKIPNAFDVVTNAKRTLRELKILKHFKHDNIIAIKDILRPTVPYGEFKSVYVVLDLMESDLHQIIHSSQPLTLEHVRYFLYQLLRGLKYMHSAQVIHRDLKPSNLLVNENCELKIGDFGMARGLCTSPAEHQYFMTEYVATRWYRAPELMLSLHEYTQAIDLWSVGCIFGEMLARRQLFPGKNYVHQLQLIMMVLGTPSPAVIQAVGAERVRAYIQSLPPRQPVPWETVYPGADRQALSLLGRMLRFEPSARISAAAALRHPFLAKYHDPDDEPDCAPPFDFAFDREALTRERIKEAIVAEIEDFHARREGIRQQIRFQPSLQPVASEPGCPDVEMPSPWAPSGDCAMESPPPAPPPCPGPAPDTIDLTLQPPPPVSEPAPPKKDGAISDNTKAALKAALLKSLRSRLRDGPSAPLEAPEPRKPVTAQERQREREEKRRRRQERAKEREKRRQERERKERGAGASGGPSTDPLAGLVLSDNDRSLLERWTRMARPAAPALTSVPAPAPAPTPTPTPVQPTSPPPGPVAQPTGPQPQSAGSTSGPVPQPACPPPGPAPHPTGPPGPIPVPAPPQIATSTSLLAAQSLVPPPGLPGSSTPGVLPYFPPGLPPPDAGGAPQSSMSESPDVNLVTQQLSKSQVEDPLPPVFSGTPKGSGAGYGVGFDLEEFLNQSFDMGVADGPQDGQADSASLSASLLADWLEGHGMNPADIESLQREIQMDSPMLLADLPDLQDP

## Nc1ccc([As](=O)(O)O)cc1
[1]
  parasite load remaining: 57.3% (inactive)
  viability: 124%
[2]; at 10 µM
  nuclear beta-catenin stimulation: 1.1% (inactive)
[2]; stimulation, at 2 µM
  nuclear beta-catenin stimulation: 0.8%
[3]
  insulin secretion stimulation: -1.7% (inactive)
[4]
  viability decrease: -4.2% (inactive)
[5]
  tube area decrease: -12.5% (inactive)
[6]
  GLP1 secretion stimulation: 0.9% (inactive)
[7]
  inhibition of viability: 26% (inactive)
[8]
  viability decrease (inhibition): 2.1% (inactive)
[9]
  viability decrease (inhibition): -7.6% (inactive)
[10]
  red/green cell ratio (normalised): 0.96 (inactive)
[10]; [19]
  normalised cell number: 1.12
[10]; [20]
  normalised cell number: 1.07
[11]
  activity remaining: 117% (inactive)
[12]; stronger effect = lower value
  fold change: 0.904 (inactive)
[12]; [21]
  fold change: 4.85
[12]; [22]
  cell count: 12200
[12]; [23]
  cell count: 13500
[13]
  remaining NAD: 10 nM (inactive)
[14]
  luciferase signal: 48 AU (inactive)

## CCN(CC)CCOC(=O)C(O)(c1ccccc1)c1ccccc1
[1]
  parasite load remaining: 103% (inactive)
  viability: 95.8%
[2]; at 10 µM
  nuclear beta-catenin stimulation: -0.3% (inactive)
[2]; stimulation, at 2 µM
  nuclear beta-catenin stimulation: -1.2%
[3]
  insulin secretion stimulation: 4% (inactive)
[4]
  viability decrease: -5.8% (inactive)
[5]
  tube area decrease: -5.7% (inactive)
[6]
  GLP1 secretion stimulation: 1% (inactive)
[7]
  inhibition of viability: 1.8% (inactive)
[8]
  viability decrease (inhibition): -15.1% (inactive)
[9]
  viability decrease (inhibition): 2.6% (inactive)
[12]; stronger effect = lower value
  fold change: 1.01 (inactive)
[12]; [21]
  fold change: 1.6
[12]; [22]
  cell count: 10200
[12]; [23]
  cell count: 10100
[15]
  z-score: 0.79 (inactive)

## C[N+]1(CCC(C(N)=O)(c2ccccc2)c2ccccc2)CCCCC1
[1]
  parasite load remaining: 104% (inactive)
  viability: 70.3%
[2]; at 10 µM
  nuclear beta-catenin stimulation: 0.3% (inactive)
[2]; stimulation, at 2 µM
  nuclear beta-catenin stimulation: 0.3%
[3]
  insulin secretion stimulation: 0.55% (inactive)
[4]
  viability decrease: 13.5% (inactive)
[5]
  tube area decrease: -8.4% (inactive)
[6]
  GLP1 secretion stimulation: 1.2% (inactive)
[7]
  inhibition of viability: -21.6% (inactive)
[8]
  viability decrease (inhibition): -9.7% (inactive)
[9]
  viability decrease (inhibition): -24.2% (inactive)
[12]; stronger effect = lower value
  fold change: 0.846 (inactive)
[12]; [21]
  fold change: 2.2
[12]; [22]
  cell count: 8180
[12]; [23]
  cell count: 9670
[15]
  z-score: 0.675 (inactive)

## CC[C@@H](CO)NC(=O)[C@@H]1C=C2c3cccc4c3c(cn4C)C[C@H]2N(C)C1
[2]; at 10 µM
  nuclear beta-catenin stimulation: 3.3% (inactive)
[2]; stimulation, at 2 µM
  nuclear beta-catenin stimulation: 1.1%
[3]
  insulin secretion stimulation: 2.6% (inactive)
[4]
  viability decrease: 1% (inactive)
[5]
  tube area decrease: -1.8% (inactive)
[6]
  GLP1 secretion stimulation: 0.1% (inactive)
[7]
  inhibition of viability: 9.4% (inactive)
[8]
  viability decrease (inhibition): 16% (inactive)
[9]
  viability decrease (inhibition): 5.6% (inactive)
[10]
  red/green cell ratio (normalised): 0.99 (inactive)
[10]; [19]
  normalised cell number: 0.96
[10]; [20]
  normalised cell number: 0.95
[16]
  remaining activity: 112% (inactive)
[17]; [24]
  z-score: -0.563 (inactive)
[17]; [25]
  z-score: -1.27
[13]
  remaining NAD: 10 nM (inactive)
[15]
  z-score: 0.19 (inactive) and -0.69 (inactive) and -0.15 (inactive)

## Cc1cccc(C)c1NC(=O)CN1CCCC1=O
[2]; at 10 µM
  nuclear beta-catenin stimulation: -1.9% (inactive)
[2]; stimulation, at 2 µM
  nuclear beta-catenin stimulation: 0.9%
[3]
  insulin secretion stimulation: 1.6% (inactive)
[4]
  viability decrease: 0.1% (inactive)
[5]
  tube area decrease: -2.5% (inactive)
[6]
  GLP1 secretion stimulation: -2.4% (inactive)
[7]
  inhibition of viability: 0.2% (inactive)
[8]
  viability decrease (inhibition): 0.5% (inactive)
[9]
  viability decrease (inhibition): -10.5% (inactive)
[16]
  remaining activity: 106% (inactive)
[12]; stronger effect = lower value
  fold change: 0.975 (inactive) and 0.928 (inactive)
[12]; [21]
  fold change: 1.2 and 0.724
[12]; [22]
  cell count: 10700 and 8710
[12]; [23]
  cell count: 11000 and 9380
[17]; [24]
  z-score: -0.209 (inactive)
[17]; [25]
  z-score: 0.685
[13]
  remaining NAD: 10 nM (inactive)
[15]
  z-score: 0.43 (inactive)

## COc1ccc(CN2CCNCC2)c(OC)c1OC
[18]
  survival: 5.83 (inactive)
[1]
  parasite load remaining: 122% (inactive) and 71.5% (inactive)
  viability: 118% and 81.2%
[2]; at 10 µM
  nuclear beta-catenin stimulation: 0.8% (inactive)
[2]; stimulation, at 2 µM
  nuclear beta-catenin stimulation: 1.1%
[3]
  insulin secretion stimulation: -0.9% (inactive)
[4]
  viability decrease: 14.1% (inactive)
[5]
  tube area decrease: 8.8% (inactive)
[6]
  GLP1 secretion stimulation: 0% (inactive)
[7]
  inhibition of viability: 19.3% (inactive)
[8]
  viability decrease (inhibition): -6.6% (inactive)
[9]
  viability decrease (inhibition): 1.5% (inactive)
[10]
  red/green cell ratio (normalised): 0.94 (inactive)
[10]; [19]
  normalised cell number: 1.11
[10]; [20]
  normalised cell number: 1.05
[12]; stronger effect = lower value
  fold change: 0.892 (inactive)
[12]; [21]
  fold change: 1.29
[12]; [22]
  cell count: 9020
[12]; [23]
  cell count: 10100
[17]; [24]
  z-score: 0.315 (inactive)
[17]; [25]
  z-score: 0.274
[13]
  remaining NAD: 10 nM (inactive)

## Cc1ncsc1CCCl
[2]; at 10 µM
  nuclear beta-catenin stimulation: 1% (inactive)
[2]; stimulation, at 2 µM
  nuclear beta-catenin stimulation: 2.4%
[3]
  insulin secretion stimulation: -0.8% (inactive)
[4]
  viability decrease: -208% (inactive)
[5]
  tube area decrease: -22% (inactive)
[6]
  GLP1 secretion stimulation: -0.4% (inactive)
[7]
  inhibition of viability: -3.1% (inactive)
[8]
  viability decrease (inhibition): 43.8% (inactive)
[9]
  viability decrease (inhibition): 72.4% (active)
[12]; stronger effect = lower value
  fold change: 0.959 (inactive) and 0.961 (inactive)
[12]; [21]
  fold change: 0.758 and 0.938
[12]; [22]
  cell count: 9720 and 8120
[12]; [23]
  cell count: 10100 and 8450
[15]
  z-score: 0.7 (inactive) and 0.075 (inactive)

## CCCN1CCC[C@@H]2Cc3nc(N)ncc3C[C@H]21
[2]; at 10 µM
  nuclear beta-catenin stimulation: 4.8% (inactive)
[2]; stimulation, at 2 µM
  nuclear beta-catenin stimulation: -0.2%
[3]
  insulin secretion stimulation: -0.2% (inactive)
[4]
  viability decrease: -24.3% (inactive)
[5]
  tube area decrease: -0.4% (inactive)
[6]
  GLP1 secretion stimulation: -2.2% (inactive)
[7]
  inhibition of viability: -3.2% (inactive)
[8]
  viability decrease (inhibition): -4.6% (inactive)
[9]
  viability decrease (inhibition): -14.6% (inactive)
[16]
  remaining activity: 118% (inactive)
[12]; stronger effect = lower value
  fold change: 0.958 (inactive)
[12]; [21]
  fold change: 2.12
[12]; [22]
  cell count: 9790
[12]; [23]
  cell count: 10200
[15]
  z-score: 0.925 (inactive)

## COP(=O)(OC)OC=C(Cl)Cl
[1]
  parasite load remaining: 43.6% (inactive)
  viability: 96%
[2]; at 10 µM
  nuclear beta-catenin stimulation: -0.5% (inactive)
[2]; stimulation, at 2 µM
  nuclear beta-catenin stimulation: -1.3%
[3]
  insulin secretion stimulation: -1.6% (inactive)
[4]
  viability decrease: 37% (inactive)
[5]
  tube area decrease: -16.8% (inactive)
[6]
  GLP1 secretion stimulation: -1.2% (inactive)
[7]
  inhibition of viability: -1.53% (inactive)
[8]
  viability decrease (inhibition): 26.8% (inactive)
[9]
  viability decrease (inhibition): -3.8% (inactive)
[10]; counts scaled to control wells, 1 = unselective
  red/green cell ratio (normalised): 1.1 (inactive)
[10]; [19]
  normalised cell number: 1.09
[10]; [20]
  normalised cell number: 1.2
[12]; stronger effect = lower value, cell number ratio, induced over uninduced
  fold change: 0.895 (inactive)
[12]; [21]
  fold change: 1.25
[12]; [22]
  cell count: 10900
[12]; [23]
  cell count: 12200
[13]
  remaining NAD: 10 nM (inactive)
[14]
  luciferase signal: 84 AU (inactive)

Source: PubChem BioAssay
